Nine molecules from PubChem BioAssay can be followed below.

Values joined by “and” are separate entries in the source; they are usually repeats but may differ in a detail not shown here. Equal entries are not always repeated. Active and inactive are the calls of the source.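 Rule for the calls: active = z-score of at least 1.8 in each of two replicates, scored against plate mean and spread of sample wells; inactive = the rest.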

This assay is described as follows: viability rescue of complex I mutant cybrids, primary screen, cell-based, galactose medium, ATP luminescence (AID 1645843).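 Note: positive z means more ATP and so rescue of galactose-driven cybrid death.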 The conditions noted are these: complex I mutant cybrid cells, 72 h, active compounds read high.
Take `COc1cc(N)c(Cl)cc1C(=O)NC1CCN(CCCOc2ccc(F)cc2)CC1OC` (centres undefined): the z-score was -0.435 (inactive).

Consider `CCOCC(O)COc1ccc(NC(=O)CC[S+](C)C)cc1` (centres undefined), for which the z-score is -0.075 (inactive). For `C[N+](C)(C)CCCCCCCCCC[N+](C)(C)C` the value was 0.27 (inactive) and 0.14 (inactive); for `Cc1cc(C(C#N)c2ccc(Cl)cc2)c(Cl)cc1NC(=O)c1cc(I)cc(I)c1O` (centres undefined), 0.12 (inactive). As to `Nc1ncn([C@H]2C[C@H](O)[C@@H](CO)O2)c(=O)n1`, the z-score was 0.69 (inactive).

For `CN(C)CCCOc1nn(Cc2ccccc2)c2ccccc12`, the z-score was -0.89 (inactive). For `CC1=C(/C=C/C(C)=C/C=C/C(C)=C/C(=O)Nc2ccc(O)cc2)C(C)(C)CCC1` the value was -0.95 (inactive) and -0.72 (inactive) and -2.12 (inactive); for `Nc1nc(Cl)nc2c1ncn2[C@@H]1O[C@H](CO)[C@@H](O)[C@@H]1F`, -0.56 (inactive) and -2.21 (inactive). For `CC(O)(P(=O)(O)O)P(=O)(O)O` the value was -2.15 (inactive) and 0.43 (inactive).
